Source: PubChem BioAssay AID2825 (Sanford-Burnham Center for Chemical Genomics, 2010)
Hit rate of the full screen: of about 330,000 compounds, about 1,300 (0.39%) were called active.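 Rule for the calls: active = inhibition of 50% or more; inactive = inhibition below 50%.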 The entries come from a sample that favours actives as a whole.

assay: NALP3 inflammasome inhibitors in reconstituted yeast, primary screen, luminescence, uHTS (AID 2825); conditions: Yeast reconstituted NLRP3/ASC/caspase-1, beta-gal luminescence, 24 h; at 10 µM; hits give high values;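 note: plate controls were induced DMSO wells for no effect and uninduced yeast grown without galactose for full effect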

**Q.** For `CCCCCCCCCCCCn1ccc(=N)cc1`, which inhibition is on record?
**A.** 74.5% (active)

**Q.** With `C[N+]1(C)CCOC(O)(c2ccc(-c3ccc(C4(O)C[N+](C)(C)CCO4)cc3)cc2)C1` (stereo not given) as the compound, how does the inhibition read?
**A.** 5.92% (inactive)

**Q.** Which inhibition does the source give for `O=c1c2ccccc2nc(-c2ccccc2)n1-c1ccccn1` here?
**A.** -1.57% (inactive)

**Q.** For `Cc1ccc(-c2nc3ccccc3c(=O)n2-c2ccc(Br)cn2)cc1`, which inhibition is on record?
**A.** 54.6% (active)

**Q.** For `CC1=C2C(=O)C3C(CC=C4CC(OC5OC(O)C(O)C(O)C5CO)CCC43C)C2CCC12OC1CC(C)CNC1C2C` (stereo not given), which inhibition is on record?
**A.** 32.4% (inactive)

**Q.** Which inhibition does the source give for `COCCNC(=O)CN1C2CCC1CC(O)(c1cccnc1)C2` (stereo not given) here?
**A.** 21.8% (inactive)

**Q.** For `Cc1cc(OCc2cc(C(=O)O)oc2C)c2c3c(c(=O)oc2c1)CCCC3`, which inhibition is on record?
**A.** 13.3% (inactive)

**Q.** For `CSC1=NP(=S)(SC)N(C)c2nc3n(c21)CCC3` (stereo not given), which inhibition is on record?
**A.** 14.6% (inactive)

**Q.** For `C[C@]12CCC3C(CC[C@H]4C[C@@H](O)CC[C@]34C)C1CC[C@@H]2O` (stereo not given in full), which inhibition is on record?
**A.** 63.7% (active)

**Q.** Which inhibition does the source give for `c1cc2c(cc1[C@H]1OC[C@H]3[C@@H]1CO[C@@H]3c1ccc3c(c1)OCO3)OCO2` here?
**A.** 15.5% (inactive)

**Q.** Which inhibition does the source give for `C[C@]12CCC3C(CC[C@H]4C[C@@H](O)CC[C@]34C)C1C[C@@H](O)[C@H]2O` (stereo not given in full) here?
**A.** 50.2% (active)

**Q.** For `O=C1/C(=C\c2ccc3c(c2)OCO3)N2CCC1CC2`, which inhibition is on record?
**A.** 50.3% (active)

**Q.** Which inhibition does the source give for `COc1ccc2[nH]c3c(c2c1)CCN[C@H]3C` here?
**A.** 10% (inactive)

**Q.** For `Cc1ccc2c(c1)=C/C(=C\c1c(O)[nH]c(=O)[nH]c1=O)C(=O)N=2`, which inhibition is on record?
**A.** 8.15% (inactive)

**Q.** With `C[C@]12CC[C@H](O)CC1=C([N+](=O)[O-])CC1C2CC[C@@]2(C)C1CC[C@@H]2O` (stereo not given in full) as the compound, how does the inhibition read?
**A.** 21.9% (inactive)

**Q.** With `CCN1CCN(c2nc3c(c(=O)[nH]2)CCC3)CC1` as the compound, how does the inhibition read?
**A.** 9.34% (inactive)

**Q.** With `CNC(=S)N/N=C1\C2CN3CCN(C2)CC1(c1ccccc1)C3` as the compound, how does the inhibition read?
**A.** 2.33% (inactive)

**Q.** With `O=c1c2ccccc2nc(-c2ccco2)n1-c1ccc(Br)cn1` as the compound, how does the inhibition read?
**A.** 15.6% (inactive)

**Q.** With `Cc1cc2ccccn2c1C(C[N+](=O)[O-])c1c(F)cccc1Cl` (stereo not given) as the compound, how does the inhibition read?
**A.** 58.8% (active)

**Q.** With `COC(=O)C(O)(c1ccc(NC(=O)c2ccco2)c(OC)c1)C(F)(F)F` (stereo not given) as the compound, how does the inhibition read?
**A.** 6.52% (inactive)

**Q.** Which inhibition does the source give for `O=C(C1CC(=O)N(C2CCCC2)C1)N1CCC2(CC1)OCCO2` (stereo not given) here?
**A.** 25.3% (inactive)

**Q.** For `N=c1ccccn1Cc1ccccc1`, which inhibition is on record?
**A.** 1.04% (inactive)

**Q.** For `c1cc2c(cc1C1OCC3C(c4ccc5c(c4)OCO5)OCC13)OCO2` (stereo not given), which inhibition is on record?
**A.** 16.8% (inactive)

**Q.** Which inhibition does the source give for `C/C=C/CC1(CC)C(=O)NC(=S)NC1=O` here?
**A.** 0.922% (inactive)

**Q.** For `CN(C)CC1CCCCC1=O` (stereo not given), which inhibition is on record?
**A.** 16.4% (inactive)

**Q.** For `CN(C)P(=S)(Nc1ccccc1)C(Cl)(Cl)Cl` (stereo not given), which inhibition is on record?
**A.** 24.4% (inactive)

**Q.** With `Cc1nc2nc(C)c(CCC(=O)N3CCC4(CC3)OCCO4)c(C)n2n1` as the compound, how does the inhibition read?
**A.** 11.1% (inactive)

**Q.** With `NCCc1ccc(S(=O)(=O)F)cc1` as the compound, how does the inhibition read?
**A.** 13.1% (inactive)

**Q.** Which inhibition does the source give for `C[C@]12CC[C@H](O)C[C@H]1CC[C@@H]1C2CC[C@]2(C)[C@@H](C3=CC(=O)OC3)[C@@H](O)C[C@]12O` (stereo not given in full) here?
**A.** 8.26% (inactive)

**Q.** With `COC(=O)C1=C(c2ccc3ccccc3c2)C[C@@H]2CC[C@H]1N2C(=O)NCCO` as the compound, how does the inhibition read?
**A.** -5.73% (inactive)
